From PubChem BioAssay (NCI)
About 83,000 compounds went through this panel and 20% of them were active in at least one assay; those are over-represented in the sample as a whole.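 The endpoint reported here, percent growth, reads 100 for growth as untreated, 0 for no net growth and -100 for all cells dead.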 A number with no mark means an inactive call. Calls of active or inactive are those of the source. The calls were made as follows: active = growth percent below 10; inactive = the rest.

Each molecule was assayed on HOP-62 NSCLC (assay: NCI-60 one-dose screen, 48 h (100 = growth as untreated, 0 = no growth, -100 = all killed)). Settings: 10 µM unless noted.

Q: With `COc1cc(/C=C/C(=O)c2c(C)n([O-])c3ccc(Cl)cc3[n+]2=O)cc(OC)c1OC` as the molecule, how does the growth read?
A: 110%

Q: How did the growth turn out when `COc1ccc2ncccc2c1Cc1c(OC)ccc2ncccc12` was run?
A: 65%

Q: `C=C1CC[C@@H]2[C@](C)(COC(C)=O)[C@H](OC(C)=O)CC[C@@]2(C)[C@@H]1CC(NCc1ccccc1)C1=CCOC1=O` (stereo not given in full) was tested. Which growth did it give?
A: 89%

Q: Which growth does the source give for `CCOC(=O)c1sc(NC(=O)COc2cccc(/C=C3\Cc4ccc(Cl)cc4C3=O)c2)nc1C` here?
A: 107%

Q: With `O=C(Nc1cccc(-n2cc(-c3ccncc3)c(-c3cc(O)cc(Cl)c3)n2)c1)Nc1ccc(Cl)c(Cl)c1` as the molecule, how does the growth read?
A: -44.2% (active)

Q: How did the growth turn out when `O=c1ccn(C2CC=C(CO)O2)c(=O)[nH]1` (stereo not given) was run?
A: 102%

Q: Which growth does the source give for `COC(=O)[C@H](Cc1cn(C)cn1)NC(=O)[C@@H](NC(=O)Nc1cc(C(F)(F)F)cc(C(F)(F)F)c1)C(C)C` here?
A: -98.6% [100 µM] (active)

Q: Which growth does the source give for `O=c1c2ccccc2c2nccn2c2cc(Cl)ccc12` here?
A: 71.7%

Q: For `[N-]=[N+]=NCc1ncc(-c2ccc(C(F)(F)F)cc2)c(NC2CCCCCC2)n1`, which growth is on record?
A: 87% [50 µM]

Q: How did the growth turn out when `CN(C)CCC(=O)Nc1ccc(-n2cc(-c3cccc(NC(=S)Nc4cccc(-c5cn(-c6ccc(NC(=O)CCN(C)C)cc6)nn5)c4)c3)nn2)cc1` was run?
A: 105%

Q: Which growth does the source give for `C/C(=C\CCc1ccoc1)CC/C=C(\C)CCCNc1ccc(F)cc1` here?
A: 93.6%

Q: With `COP(=O)(OC)C(c1ccccc1)(c1ccccc1)c1ccccc1` as the molecule, how does the growth read?
A: 93.8%

Q: `COc1cc(/C=C2\CN(S(=O)(=O)c3ccc(C)cc3)C/C(=C\c3cc(CN4CCOCC4)c(O)c(OC)c3)C2=O)cc(CN2CCOCC2)c1O` was tested. Which growth did it give?
A: -16% (active)

Q: For `CCCCCc1c(C)[nH]c(/C=C2\N=C(c3ccc[nH]3)C=C2Oc2ccccc2)c1C`, which growth is on record?
A: -46.4% [100 µM] (active)

Q: Which growth does the source give for `CCCCCCCSc1ncnc2[nH]ncc12` here?
A: 95.7%

Q: For `COc1cccc(/C=N\NC(=O)c2ccncc2)c1O`, which growth is on record?
A: 50.8%

Q: For `Cc1cc(=O)oc2cc(OCCn3c(C)nn(-c4ccc(Cl)cc4)c3=O)ccc12`, which growth is on record?
A: 27.4%

Q: `CC1CC=CCC1C1OCC(C)(C)CO1` (stereo not given) was tested. Which growth did it give?
A: 89.3%

Q: For `O=C1CSC(c2ccccc2Cl)N1c1nnc(Cn2nnc3ccccc32)o1` (stereo not given), which growth is on record?
A: 91.9%

Q: Which growth does the source give for `O=C1Nc2ccc(C(=O)O)c(O)c2C1=O` here?
A: 97.4%

Q: Which growth does the source give for `ICCC(c1ccccc1)(c1ccccc1)c1ccccc1` here?
A: 55.8%

Q: With `O=C(Oc1cccc2ccccc12)c1ccccc1C(=O)c1ccccc1` as the molecule, how does the growth read?
A: 101%

Q: How did the growth turn out when `COc1ccc(C(=O)/C=C/c2ccc(C)cc2)cc1OC` was run?
A: 79%

Q: With `O=C(Nc1nc2c(C(F)(F)F)cccc2s1)c1cc(Cl)ccc1O` as the molecule, how does the growth read?
A: -7.84% (active)

Q: Which growth does the source give for `CCOC(=O)C1C(=O)NC(C(=O)OCC)(C(=O)OCC)C1CC` (stereo not given) here?
A: 109%

Q: `O=C(CNC(=O)c1cccc2ccccc12)Nc1ccccc1Oc1cccc(O)c1` was tested. Which growth did it give?
A: 19.2% [5 µM]

Q: For `CC(=O)Nc1c(Cl)cc2c(c1Cl)Cc1cc([N+](=O)[O-])ccc1-2`, which growth is on record?
A: 69.6%

Q: For `COc1cc2c(cc1OC)C(CC1(O)CCCCC1)N(S(=O)(=O)c1ccc(C)cc1)CC2` (stereo not given), which growth is on record?
A: 79.3% [100 µM]

Q: With `NC(=O)NC1(C(=O)O)CCCC1` as the molecule, how does the growth read?
A: 110%

Q: For `COc1ccc(N2CCN(CC(=O)N3CCN(c4nnc(-c5ccc(Cl)cc5)c(-c5ccc(Cl)cc5)n4)CC3)CC2)cc1`, which growth is on record?
A: 93.3%

Q: How did the growth turn out when `Oc1ccc(/C=N/Nc2nc3ccccc3s2)c(O)c1` was run?
A: 26.7%

Q: With `Nc1ccccc1-c1ccn[nH]1` as the molecule, how does the growth read?
A: 87.4%

Q: How did the growth turn out when `Nc1ccc2c(c1)Cc1cc(Cl)c(Cl)cc1-2` was run?
A: 86.5%

Q: Which growth does the source give for `O=C1C=CC(=O)N1c1ccccc1N1C(=O)C=CC1=O` here?
A: 94.5%

Q: How did the growth turn out when `Clc1ccc2c(c1)C(Br)c1cc(Cl)cc(Cl)c1-2` (stereo not given) was run?
A: 88.1%

Q: `NS(=O)(=O)c1ccc(-n2ncc3c(NC4CCCCC4)ncnc32)cc1` was tested. Which growth did it give?
A: 101%

Q: `COc1cccc(CCN2C(=O)CCC3=C2CCC3=O)c1` was tested. Which growth did it give?
A: 102%

Q: How did the growth turn out when `O=C(C(=O)c1cc(Br)ccc1O)c1cc(Br)ccc1O` was run?
A: 50.3%

Q: `O=CN1N=C(c2ccc(Cl)cc2)CC1c1cccc(Nc2ccnc3cc(Cl)ccc23)c1` (stereo not given) was tested. Which growth did it give?
A: 8.16% (active)

Q: Which growth does the source give for `CCN(CC)CCNCC(=O)Oc1ccc(/C=C/C(=O)CC(=O)/C=C/c2ccc(OC(=O)CNCCN(CC)CC)c(OC)c2)cc1OC` here?
A: 34%

These molecules were tested on NCI-H460 lung in the same assay as above. Settings: 10 µM unless noted.

Q: With `COc1cc(/C=C/C(=O)c2c(C)n([O-])c3ccc(Cl)cc3[n+]2=O)cc(OC)c1OC` as the molecule, how does the growth read?
A: 64.3%

Q: `COc1ccc2ncccc2c1Cc1c(OC)ccc2ncccc12` was tested. Which growth did it give?
A: 82.4%

Q: For `C=C1CC[C@@H]2[C@](C)(COC(C)=O)[C@H](OC(C)=O)CC[C@@]2(C)[C@@H]1CC(NCc1ccccc1)C1=CCOC1=O` (stereo not given in full), which growth is on record?
A: 48.4%

Q: For `CCOC(=O)c1sc(NC(=O)COc2cccc(/C=C3\Cc4ccc(Cl)cc4C3=O)c2)nc1C`, which growth is on record?
A: 103%

Q: `O=C(Nc1cccc(-n2cc(-c3ccncc3)c(-c3cc(O)cc(Cl)c3)n2)c1)Nc1ccc(Cl)c(Cl)c1` was tested. Which growth did it give?
A: 0.213% (active)

Q: For `O=c1ccn(C2CC=C(CO)O2)c(=O)[nH]1` (stereo not given), which growth is on record?
A: 124%

Q: For `COC(=O)[C@H](Cc1cn(C)cn1)NC(=O)[C@@H](NC(=O)Nc1cc(C(F)(F)F)cc(C(F)(F)F)c1)C(C)C`, which growth is on record?
A: -45.9% [100 µM] (active)

Q: For `O=c1c2ccccc2c2nccn2c2cc(Cl)ccc12`, which growth is on record?
A: 101%

Q: For `[N-]=[N+]=NCc1ncc(-c2ccc(C(F)(F)F)cc2)c(NC2CCCCCC2)n1`, which growth is on record?
A: 58.4% [50 µM]

Q: For `CN(C)CCC(=O)Nc1ccc(-n2cc(-c3cccc(NC(=S)Nc4cccc(-c5cn(-c6ccc(NC(=O)CCN(C)C)cc6)nn5)c4)c3)nn2)cc1`, which growth is on record?
A: 95.6%

Q: For `C/C(=C\CCc1ccoc1)CC/C=C(\C)CCCNc1ccc(F)cc1`, which growth is on record?
A: 92.7%

Q: How did the growth turn out when `COP(=O)(OC)C(c1ccccc1)(c1ccccc1)c1ccccc1` was run?
A: 108%

Q: How did the growth turn out when `COc1cc(/C=C2\CN(S(=O)(=O)c3ccc(C)cc3)C/C(=C\c3cc(CN4CCOCC4)c(O)c(OC)c3)C2=O)cc(CN2CCOCC2)c1O` was run?
A: -46.9% (active)

Q: Which growth does the source give for `CCCCCc1c(C)[nH]c(/C=C2\N=C(c3ccc[nH]3)C=C2Oc2ccccc2)c1C` here?
A: -38.6% [100 µM] (active)

Q: How did the growth turn out when `CCCCCCCSc1ncnc2[nH]ncc12` was run?
A: 103%

Q: For `COc1cccc(/C=N\NC(=O)c2ccncc2)c1O`, which growth is on record?
A: 15.9%

Q: For `Cc1cc(=O)oc2cc(OCCn3c(C)nn(-c4ccc(Cl)cc4)c3=O)ccc12`, which growth is on record?
A: 17.2%

Q: With `CC1CC=CCC1C1OCC(C)(C)CO1` (stereo not given) as the molecule, how does the growth read?
A: 109%

Q: `O=C1CSC(c2ccccc2Cl)N1c1nnc(Cn2nnc3ccccc32)o1` (stereo not given) was tested. Which growth did it give?
A: 88%

Q: How did the growth turn out when `O=C1Nc2ccc(C(=O)O)c(O)c2C1=O` was run?
A: 105%

Q: For `ICCC(c1ccccc1)(c1ccccc1)c1ccccc1`, which growth is on record?
A: 69.5%

Q: How did the growth turn out when `O=C(Oc1cccc2ccccc12)c1ccccc1C(=O)c1ccccc1` was run?
A: 93.2%

Q: With `COc1ccc(C(=O)/C=C/c2ccc(C)cc2)cc1OC` as the molecule, how does the growth read?
A: 80.9%

Q: For `O=C(Nc1nc2c(C(F)(F)F)cccc2s1)c1cc(Cl)ccc1O`, which growth is on record?
A: 2.33% (active)

Q: `CCOC(=O)C1C(=O)NC(C(=O)OCC)(C(=O)OCC)C1CC` (stereo not given) was tested. Which growth did it give?
A: 117%

Q: With `O=C(CNC(=O)c1cccc2ccccc12)Nc1ccccc1Oc1cccc(O)c1` as the molecule, how does the growth read?
A: 11.2% [5 µM]

Q: Which growth does the source give for `CC(=O)Nc1c(Cl)cc2c(c1Cl)Cc1cc([N+](=O)[O-])ccc1-2` here?
A: 81.3%

Q: With `COc1cc2c(cc1OC)C(CC1(O)CCCCC1)N(S(=O)(=O)c1ccc(C)cc1)CC2` (stereo not given) as the molecule, how does the growth read?
A: 8.16% [100 µM] (active)

Q: How did the growth turn out when `NC(=O)NC1(C(=O)O)CCCC1` was run?
A: 112%

Q: Which growth does the source give for `COc1ccc(N2CCN(CC(=O)N3CCN(c4nnc(-c5ccc(Cl)cc5)c(-c5ccc(Cl)cc5)n4)CC3)CC2)cc1` here?
A: 52.4%

Q: How did the growth turn out when `Oc1ccc(/C=N/Nc2nc3ccccc3s2)c(O)c1` was run?
A: 10.9%

Q: Which growth does the source give for `Nc1ccccc1-c1ccn[nH]1` here?
A: 104%

Q: With `Nc1ccc2c(c1)Cc1cc(Cl)c(Cl)cc1-2` as the molecule, how does the growth read?
A: 52.6%

Q: With `O=C1C=CC(=O)N1c1ccccc1N1C(=O)C=CC1=O` as the molecule, how does the growth read?
A: 111%

Q: With `Clc1ccc2c(c1)C(Br)c1cc(Cl)cc(Cl)c1-2` (stereo not given) as the molecule, how does the growth read?
A: 99.9%

Q: For `NS(=O)(=O)c1ccc(-n2ncc3c(NC4CCCCC4)ncnc32)cc1`, which growth is on record?
A: 110%

Q: `COc1cccc(CCN2C(=O)CCC3=C2CCC3=O)c1` was tested. Which growth did it give?
A: 115%

Q: For `O=C(C(=O)c1cc(Br)ccc1O)c1cc(Br)ccc1O`, which growth is on record?
A: 39%

Q: With `O=CN1N=C(c2ccc(Cl)cc2)CC1c1cccc(Nc2ccnc3cc(Cl)ccc23)c1` (stereo not given) as the molecule, how does the growth read?
A: 11.1%

Q: Which growth does the source give for `CCN(CC)CCNCC(=O)Oc1ccc(/C=C/C(=O)CC(=O)/C=C/c2ccc(OC(=O)CNCCN(CC)CC)c(OC)c2)cc1OC` here?
A: 3.7% (active)
